From PubChem BioAssay (NCI)
About 83,000 compounds went through this panel and 20% of them were active in at least one assay; those are over-represented in the sample as a whole.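 Cell lines were cultured in 96-well plates, exposed to a single compound concentration, and assessed for percent growth 48 hours later.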 Activity calls are given as the source filed them. Rule for the calls: active = growth percent below 10; inactive = the rest.

Key:
Test in all cases: NCI-60 one-dose screen, 48 h (100 = growth as untreated, 0 = no growth, -100 = all killed)
K-562 leukemia = details: 10 µM unless noted
MALME-3M melanoma = details: 10 µM unless noted
RXF 393 renal = details: 10 µM unless noted
SF-295 CNS = details: 10 µM unless noted
M14 melanoma = details: 10 µM unless noted
SNB-75 CNS = details: 10 µM unless noted
SNB-19 CNS = details: 10 µM unless noted
SK-MEL-2 melanoma = details: 10 µM unless noted
HL-60(TB) leukemia = details: 10 µM unless noted
CCRF-CEM leukemia = details: 10 µM unless noted
SR leukemia = details: 10 µM
OVCAR-8 ovarian = details: 10 µM unless noted
OVCAR-5 ovarian = details: 10 µM unless noted
OVCAR-4 ovarian = details: 10 µM unless noted
SK-OV-3 ovarian = details: 10 µM unless noted
IGROV1 ovarian = details: 10 µM
BT-549 breast = details: 10 µM
MDA-MB-435 melanoma = details: 10 µM unless noted
U251 CNS = details: 10 µM unless noted
A498 renal = details: 10 µM unless noted

Measured: growth

CC1([N+](=O)[O-])COP(=O)(Nc2ccc(F)cc2)OC1 (centres undefined)
inactive: K-562 leukemia 103% | MALME-3M melanoma 110% | RXF 393 renal 100% | SF-295 CNS 106% | M14 melanoma 101% | SNB-75 CNS 95.6% | SNB-19 CNS 107% | SK-MEL-2 melanoma 98% | HL-60(TB) leukemia 90.4% | CCRF-CEM leukemia 96.3% | SR leukemia 84.2% | OVCAR-8 ovarian 101% | OVCAR-5 ovarian 106% | OVCAR-4 ovarian 113% | SK-OV-3 ovarian 101% | IGROV1 ovarian 103% | BT-549 breast 96.8% | MDA-MB-435 melanoma 110%

COc1cc(C2CC(=O)Nc3nc(N)[se]c32)c(OC)c2c1OCO2 (centres undefined)
active: SF-295 CNS 6.71%
inactive: MALME-3M melanoma 102% | M14 melanoma 85.1% | SNB-75 CNS 101% | SNB-19 CNS 51.9% | U251 CNS 48% | SK-MEL-2 melanoma 101% | A498 renal 102% | HL-60(TB) leukemia 84.4% | CCRF-CEM leukemia 104% | SR leukemia 107% | OVCAR-8 ovarian 104% | OVCAR-5 ovarian 108% | OVCAR-4 ovarian 96.3% | SK-OV-3 ovarian 78.3% | IGROV1 ovarian 83.6% | BT-549 breast 101% | MDA-MB-435 melanoma 99%

CCCCOC(=O)c1ccccc1C(=O)O.CCCCOC(=O)c1ccccc1C(=O)O.[Cu+2]
inactive: K-562 leukemia 96.2% | MALME-3M melanoma 83.3% | RXF 393 renal 116% | M14 melanoma 101% | SNB-19 CNS 131% | SK-MEL-2 melanoma 117% | A498 renal 105% | HL-60(TB) leukemia 89.6% | CCRF-CEM leukemia 108% | SR leukemia 92.7% | OVCAR-8 ovarian 108% | OVCAR-5 ovarian 126% | OVCAR-4 ovarian 101% | SK-OV-3 ovarian 93.4% | IGROV1 ovarian 122% | BT-549 breast 105% | MDA-MB-435 melanoma 105%

N#[N+]c1nc2nc(N)[nH]c(=O)c2[nH]1
inactive: K-562 leukemia 101% | MALME-3M melanoma 107% | RXF 393 renal 111% | SF-295 CNS 101% | SNB-75 CNS 92% | SNB-19 CNS 99.8% | U251 CNS 91.5% | SK-MEL-2 melanoma 101% | A498 renal 107% | HL-60(TB) leukemia 100% | CCRF-CEM leukemia 95.1% | SR leukemia 94.2% | OVCAR-8 ovarian 100% | OVCAR-5 ovarian 104% | OVCAR-4 ovarian 105% | SK-OV-3 ovarian 94.2% | IGROV1 ovarian 107% | MDA-MB-435 melanoma 100%

Cc1nnc([S-])s1.[Au+].c1ccc([PH+](c2ccccc2)c2ccccc2)cc1
active: K-562 leukemia 1.12% | MALME-3M melanoma -61.6% | RXF 393 renal -84.6% | M14 melanoma -2.48% | SNB-75 CNS -76.3% | U251 CNS -59.9% | SK-MEL-2 melanoma -12.2% | HL-60(TB) leukemia -15.2% | CCRF-CEM leukemia 0.579% | SR leukemia 7.04% | IGROV1 ovarian -25.4% | MDA-MB-435 melanoma 5.65%
inactive: SF-295 CNS 75% | SNB-19 CNS 19.2% | A498 renal 25.1% | OVCAR-8 ovarian 15.9% | OVCAR-5 ovarian 63.6% | OVCAR-4 ovarian 36.2% | BT-549 breast 33.9%

ClCCN(CCCl)c1nc(Cl)c(C2CC(c3ccc(Cl)cc3)=NN2c2cc(Cl)cc(Cl)c2)s1 (centres undefined)
inactive: K-562 leukemia 91.7% | MALME-3M melanoma 107% | RXF 393 renal 119% | SF-295 CNS 101% | M14 melanoma 95.8% | SNB-75 CNS 97.7% | SNB-19 CNS 88.1% | U251 CNS 98.6% | SK-MEL-2 melanoma 96.3% | A498 renal 101% | HL-60(TB) leukemia 104% | CCRF-CEM leukemia 99.7% | SR leukemia 93.1% | OVCAR-8 ovarian 99.1% | OVCAR-5 ovarian 108% | OVCAR-4 ovarian 99.7% | IGROV1 ovarian 102% | BT-549 breast 103% | MDA-MB-435 melanoma 103%
